# Data as given in PubChem BioAssay (EPA / NIEHS).
# Calls of active or inactive are those of the source. Rule for the calls: active = hit-call score of the fitted dose curve at least 0.9, where 1 is the maximum; inactive = score below 0.9.
# Biological target: Nuclear respiratory factor 1 (Homo sapiens) (UniProt Q16656)
# Test: ATG_NRF1_CIS: Attagene CIS-FACTORIAL HepG2 Assay for human Nuclear Respiratory Factor 1 (NRF1) Orphan Gene (AID 2282987)
# Conditions: HepG2 NRF1 cis-element reporter, Attagene multiplex; actives raise or lower the signal
# Experimental: ATG_CIS is a cell-based, multiplexed-readout assay that uses HepG2, a human liver cell line, with measurements taken at 24 hours after chemical dosing in a 24-well plate.ATG_NRF1_CIS is one of 52 assay component(s) measured or calculated from the ATG_CIS assay. It is designed to make measurements of mRNA induction, a form of inducible reporter, as detected with fluorescence intensity signals by Reverse transcription polymerase chain reaction (RT-PCR) and Capillary electrophoresis technology.Data from the assay component ATG_NRF1_CIS was analyzed into 1 assay endpoint. This assay endpoint, ATG_NRF1_CIS, was analyzed with bidirectional fitting relative to DMSO as the negative control and baseline of activity. Using a type of inducible reporter, measures of mRNA for gain or loss-of-signal activity can be used to understand the reporter gene at the transcription factor-level as they relate to the gene NRF1. Furthermore, this assay endpoint can be referred to as a primary readout, because this assay has produced multiple assay endpoints where this one serves a reporter gene function. To generalize the intended target to other relatable targets, this assay endpoint is annotated to the dna binding intended target family, where the subfamily is nuclear respiratory factors.
# Human liver HepG2 cells are transiently transfected with multiple reporter transcription units (MRTUs) in 6-well plates using FuGene 6 reagent (Roche; 3 ml FuGene/1 mg DNA). The MRTU constructs are regulated by a cis-regulating element (promoter). […] A major difference between the CIS and TRANS system is that in CIS activities of endogenous TFs are measured, whereas the TRANS assay evaluates changes in activities of exogenous, chimeric NR-Gal4 proteins. […] At the end of 24 hour incubation, total RNA was isolated using TriZol reagent (Invitrogen). The isolated RNA is then reverse-transcribed using oligo(dT) primer and Mo-MLV reverse transcriptase (Invitrogen) with DNAse I (Ambion) treatment for 30 min. The one-tenth of the produced cDNA was amplified by PCR using Taq DNA polymerase (Invitrogen) and two reporter sequence-specific primers. The PCR products were fluorescently labeled by primer extension with 6-arboxyfluorescein (6-FAM) 5'-labeled reporter sequence-specific primer (2 min at 95 C, 20 s at 68 C and 10 min at 72 C) and these products were digested with 5U of HpaI (New England Biolabs) for 2h at 37 C. The fragments were purified using Qiaquick PCR columns (Qiagen), analyzed on an ABI 3130xL genetic analyzer (Applied Biosystems) with peak positions identified by using a set of X-rhodamine (ROX)-labeled MapMarker1000 molecular weight standards (BioVentures). The raw capillary electrophoresis data was processed using Attagraph software (Attagene).
# Sequence of Nuclear respiratory factor 1 (Homo sapiens) (Q16656 whole entry, looked up): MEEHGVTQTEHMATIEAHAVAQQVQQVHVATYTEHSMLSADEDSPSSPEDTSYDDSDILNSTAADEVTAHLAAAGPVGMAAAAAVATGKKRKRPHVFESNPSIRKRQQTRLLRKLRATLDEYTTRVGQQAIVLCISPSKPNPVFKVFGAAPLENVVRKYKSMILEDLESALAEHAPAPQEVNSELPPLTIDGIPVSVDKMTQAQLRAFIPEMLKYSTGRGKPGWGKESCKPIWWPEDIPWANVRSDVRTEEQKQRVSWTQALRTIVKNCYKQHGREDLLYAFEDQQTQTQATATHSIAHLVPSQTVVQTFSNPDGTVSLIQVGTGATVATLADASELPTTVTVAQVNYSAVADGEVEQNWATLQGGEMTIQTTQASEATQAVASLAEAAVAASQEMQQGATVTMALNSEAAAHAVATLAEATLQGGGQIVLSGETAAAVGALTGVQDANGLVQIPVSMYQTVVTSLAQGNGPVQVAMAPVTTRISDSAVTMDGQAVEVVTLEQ
SMILES,outcome,AC50
CC(C)COC(=O)c1ccccc1C(=O)OCC(C)C,inactive,–
[O-][Cl+]O,inactive,–
OCCCBr,inactive,–
CO[C@@H]1[C@H](OC(=O)NC(=O)CCl)CC[C@]2(CO2)[C@H]1[C@@]1(C)O[C@@H]1CC=C(C)C,inactive,–
CCCCC(CC)COC(=O)c1ccc(C(=O)OCC(CC)CCCC)c(C(=O)OCC(CC)CCCC)c1 (stereo not given),inactive,–
CNC(=O)Oc1cccc2c1OC(C)(C)C2,inactive,–
C1=Cc2cccc3cccc1c23,inactive,–
Cc1cc(N=Nc2ccccc2C)ccc1N,inactive,–
Cc1ccc(N)c(N)c1,inactive,–
Clc1ccc(C(c2ccc(Cl)cc2)C(Cl)(Cl)Cl)cc1,inactive,–
Clc1ccc(Cl)c(Cl)c1,inactive,–
O=C(Oc1ccc(Br)cc1)N1CCN2CCC1CC2,inactive,–
CCC[CH2][Sn]([Cl])([CH2]CCC)[CH2]CCC,inactive,–
Cc1ccc([N+](=O)[O-])cc1,inactive,–
CCOc1cccc(C2(N3CCN(c4ccccc4)CC3)CCC(C)CC2)c1 (stereo not given),inactive,–
C=CCc1ccc2c(c1)OCO2,inactive,–
Cc1cccc(N)c1N,inactive,–
Cn1cc(-c2ccccc2)c(=O)c(-c2cccc(C(F)(F)F)c2)c1,–,100 µM (active)
CCCCCOC(=O)c1ccccc1C(=O)OCCCCC,inactive,–
Nc1cc(Cl)cc(C(=O)O)c1Cl,inactive,–

SMILES,outcome,AC50
O=C(N[C@H](c1ccccc1)[C@@H]1CN2CCC1CC2)c1c(Cl)ccc(C(F)(F)F)c1Cl,inactive,–
Oc1ccccc1Cl,inactive,–
C[N+](C)(C)CC1CO1 (stereo not given),inactive,–
c1ccc(NNc2ccccc2)cc1,inactive,–
OCCOCCO,inactive,–
C[C@]12C=CC3=C4CCC(=O)C=C4CC[C@H]3[C@@H]1CC[C@@H]2O,inactive,–
COP(=S)(OC)SCN1C(=O)c2ccccc2C1=O,inactive,–
CCC12COCN1COC2,inactive,–
N#CC(Br)Br,inactive,–
O=[N+]([O-])c1ccc(Oc2ccc(Cl)cc2Cl)cc1,inactive,–
Brc1ccc(Oc2ccccc2)cc1,inactive,–
O=P(OCCCl)(OCCCl)OCCCl,inactive,–
CN(C)C(=O)Nc1ccc(Cl)cc1,inactive,–
Clc1ccccc1Cl,inactive,–
CCCCCCCCn1sccc1=O,–,16.5 µM (active)
COC(=O)Nc1nc2ccccc2[nH]1,inactive,–
Oc1ccc2ccc3cccc4ccc1c2c34,inactive,–
[As]#[In],inactive,–
CCN(CC)N=O,inactive,–
CCNS(=O)(=O)C(F)(F)C(F)(F)C(F)(F)C(F)(F)C(F)(F)C(F)(F)C(F)(F)C(F)(F)F,inactive,–
